High-throughput results: PubChem BioAssay, NMMLSC
MEKK2mut PB1 HTS – signal of MEK5 binding to mutant human MEKK2 PB1 domain | percent response, % at 10 µM | hit rate 0.35% among 290,000 | bead flow cytometry, Alexa488-MEK5 binding to MEKK2 mutant; in the data active = percent response above about 24%, passing the limit was not always enough
GRK2 aptamer HTS – inhibitors of human GRK2 displacing RNA aptamer; inhibition of aptamer binding, % at 10 µM; hit rate 0.59% among 330,000; bead flow cytometry, FAM-aptamer displacement from GRK2; P25098;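 active = inhibition of aptamer binding above 40%, roughly 3 SD of noise, on plates passing a quality check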;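 note: median bead fluorescence of bound FAM aptamer so fluorescent compounds give negative values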
MEKK3 PB1 HTS – MEKK3-MEK5 PB1 interaction, increase or decrease; Q99759; bead-based flow cytometry, Alexa488-MEK5 binding to MEKK3; actives lie on both sides; 0 = blocked by unlabeled MEK5, 100 = vehicle; binding response (% of control), % at 10 µM; hit rate 1.4% among 290,000; AID 1529;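 active = binding response more than 3 SD above or below the average of its plate-row segment, actives on both sides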;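 note: Alexa488 bead fluorescence after subtracting the streptavidin-only scavenger bead signal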
Target sequence (Q99759 whole entry, looked up): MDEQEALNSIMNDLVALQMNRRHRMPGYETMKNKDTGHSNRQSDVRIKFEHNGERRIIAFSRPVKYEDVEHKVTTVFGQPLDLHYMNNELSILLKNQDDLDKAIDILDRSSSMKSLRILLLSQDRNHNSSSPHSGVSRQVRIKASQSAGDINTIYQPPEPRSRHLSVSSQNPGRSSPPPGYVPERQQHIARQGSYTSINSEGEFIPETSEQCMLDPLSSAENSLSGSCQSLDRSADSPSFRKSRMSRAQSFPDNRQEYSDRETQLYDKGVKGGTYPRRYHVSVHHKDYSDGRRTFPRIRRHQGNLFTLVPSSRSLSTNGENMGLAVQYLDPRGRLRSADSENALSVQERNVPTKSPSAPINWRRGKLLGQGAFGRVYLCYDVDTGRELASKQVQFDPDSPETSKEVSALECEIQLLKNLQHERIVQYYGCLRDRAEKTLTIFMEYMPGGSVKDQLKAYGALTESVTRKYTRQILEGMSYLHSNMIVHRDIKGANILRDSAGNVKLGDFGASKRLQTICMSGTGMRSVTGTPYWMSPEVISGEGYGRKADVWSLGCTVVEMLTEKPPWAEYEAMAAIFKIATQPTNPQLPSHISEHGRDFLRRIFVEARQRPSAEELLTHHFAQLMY
MEKK2 WT-MEK5 – raises or lowers MEK5 binding to wildtype human MEKK2 PB1 domain; Q9Y2U5; bead flow cytometry, Alexa488-MEK5 binding to MEKK2 WT; actives lie on both sides; binding response (% of control), % at 10 µM; hit rate 1.1% among 290,000; AID 1531; in the data active = binding response below about 67% or above about 130%
B2AR ag – agonists of human beta-2 adrenergic receptor inducing internalization; P07550; AID 504454; response, % (no concentration beside the values); hit rate 0.43% among 340,000; Am2.2-beta2AR cells, FAP receptor internalization, flow cytometry;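 active = response above a set limit, near 3 SD of response in nonfluorescent compounds, cut at about 42% in these data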
GRK2 inh confirm – confirmation of human GRK2 inhibitors displacing RNA aptamer. shares compounds with GRK2 aptamer HTS. bead-bound GRK2, FAM-aptamer displacement, flow cytometry. aptamer displacement, % at 10 µM. hit rate 4% among 2,000. AID 504451;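 active = aptamer displacement above 40%, near three times the noise of non-fluorescent compounds, on plates passing quality checks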;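 note: negative values mostly reflect intrinsic compound fluorescence rather than true enhancement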
FAM quench CP1 – quenches fluorescent RNA aptamer, GRK2 hit artifact. shares compounds with GRK2 aptamer HTS. Carboxyfluorescein RNA aptamer on beads, flow cytometry quenching; hits give low values. fluorescence response (% of DMSO), % at 10 µM. 2,000 tested, under 10 active. AID 504580;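 active = compounds that quench the bead-bound fluorescent RNA probe, cutting fluorescence to under half of the solvent control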;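 note: counterscreen run without GRK2 so only probe quenching by compound is measured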
GRK2 CP2 – confirmation of human GRK2 inhibitors binding RNA aptamer site; bead-bound GRK2, FAM-aptamer displacement, flow cytometry; 360 tested, under 10 active; shares compounds with GRK2 aptamer HTS; inhibition of aptamer binding, % at 10 µM;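 active = inhibition of aptamer binding above 40%, about triple the noise seen with nonglowing compounds, on plates passing quality control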;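 note: negative values mostly come from compounds that fluoresce themselves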
FAM quench SP – counter-screen for GRK2 binding hits: quenchers of fluorescent RNA aptamer. shares compounds with GRK2 aptamer HTS. carboxyfluorescein RNA aptamer beads, flow cytometry quenching; hits give low values. fluorescence response vs DMSO, % at 10 µM. 360 tested, under 10 active. AID 588494;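 active = response vs DMSO under 50%, meaning signal dropped by over half, treated as fluorescence quencher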;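 note: labelled aptamer on streptavidin beads without GRK2 as a quench counter-screen; 100% = bead fluorescence of DMSO wells and lower means quenching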
B2AR ag CP1 – agonists of human beta-2 adrenergic receptor; shares compounds with B2AR ag; hit rate 25% among 1,100; Am2.2-beta2AR cells, FAP surface receptor, flow cytometry; hits give low values; percent response (surface receptor), % at 10 µM;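 active = surface receptor percent response at or below 58%, roughly 3 SD from nonfluorescent compounds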
B2AR FAP counter – counter-screen for beta-2AR agonists: fluorescence in Am2.2 cells; 1,100 tested, under 10 active; shares compounds with B2AR ag; FAP fluorogen flow cytometry, fluorescence counterscreen; hits give low values; calls only at 10 µM;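 active = percent response below a set limit in fluorescence channel 1 and below 50% in channel 8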
Active calls of the source: *; i = inactive; · = not tested or not shown. An excerpt weighted towards active compounds, which were near 2.9% of everything screened.

SMILES	MEKK2mut PB1 HTS	GRK2 aptamer HTS	MEKK3 PB1 HTS	MEKK2 WT-MEK5	B2AR ag	others
COC(=O)C1=C(c2cccc(OCc3ccccc3)c2)C[C@@H]2CC[C@H]1N2C(=O)NCc1ccccc1	·	0	·	·	10
Nc1ncnc2c1ncn2[C@@H]1O[C@H](COP(=O)(O)CP(=O)(O)O)[C@@H](O)[C@H]1O	·	·	·	·	-6
OC(c1cccc(Cl)c1)(c1cccc(Cl)c1)C1CN2CCC1CC2 (stereo not drawn)	2	0	109	132	59*	B2AR ag CP1=90;B2AR FAP counter=i
O=c1[nH]c(CN2CCNCC2)nc2ccccc12	-4	1	93	97	-8	GRK2 CP2=i;FAM quench SP=101
C=C[C@@H]1C2=CCOC(=O)C2=CO[C@H]1O[C@@H]1O[C@H](CO)[C@@H](O)[C@H](O)[C@H]1O	·	0	·	·	-3
CN=C1CN(O)C(c2ccccc2)c2cc(Cl)ccc2N1 (stereo not drawn)	·	·	·	·	-4
OC(CNCc1ccccc1)c1ccc(Cl)cc1 (stereo not drawn)	·	·	·	·	-2	B2AR ag CP1=98;B2AR FAP counter=i
CN(C)c1ccc(C2C3C=CC(C3)C2(C#N)C(=O)O)c(Br)c1 (stereo not drawn)	2	2	99	102	3
Nc1c(Cl)cc([N+](=O)[O-])cc1Cl	·	0	·	·	5
COC(=O)C1=C(c2cccc(OCc3ccccc3)c2)C[C@@H]2CC[C@H]1N2C(=O)NCc1cccc(F)c1	·	0	·	·	54*	B2AR ag CP1=46*;B2AR FAP counter=i
COc1ccc(CN2CCNCC2)c(OC)c1OC	3	0	101	105	-3	GRK2 inh confirm=-4;FAM quench CP1=101
CCNC(=O)[C@H]1O[C@@H](n2cnc3c(N)ncnc32)[C@H](O)[C@@H]1O	2	30	104	98	-5	GRK2 inh confirm=0;FAM quench CP1=101
CC1(O)CCN2C(=O)CCc3cccc1c32 (stereo not drawn)	·	41*	·	·	5	GRK2 inh confirm=-4;FAM quench CP1=103
